Results: the supplement of paper PMC4894684
Counter-ions that a name gives are not always drawn. ± gives the standard deviation of the averaged measurements.

Test system: Toxoplasma gondii RH (in HFF)
Assay: parasite growth relative to the screen mean (all compounds = 100%); higher = less inhibition of parasite growth
Settings: 5 µM; 72 h; oxygen 21 %
Summary of the method: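 Library compounds, held as 10 mM DMSO stocks, were pinned to 5 µM final onto confluent human foreskin fibroblasts in 96-well plates. The cells were infected within 2 h with RH β-Gal–GFP Toxoplasma (MOI 1:5), grown 72 h at 21% O2, and assayed for parasite number by CPRG β-Gal using in-plate standard curves. Growth is reported relative to the screen mean, in which all compounds = 100%, averaged over two screens, and CellTiter-Blue checked uninfected host-cell viability.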

Point of comparison: `c1nc(CC2CCNCC2)c[nH]1` [Immepip dihydrobromide], parasite growth 100.2 ± 0.4%. Against it:
- Cc1nc2ccc(NC(=O)Nc3ccnc4cccnc34)cc2o1 — lower, 88.83 ± 0.52%
- CNCCCCOc1ccccc1Cc1ccccc1 [Bifemelane hydrochloride] — lower, 43.6 ± 3.2%
- O=C1CCc2cc(OCCCCc3nnnn3C3CCCCC3)ccc2N1 [Cilostazol] — lower, 74.6 ± 3.3%
- CC1=C(/C=C/C(=C/C=C/C(C)=C/C(=O)O)c2ccc(C)cc2)C(C)(C)CCC1 — within error, 94.1 ± 23%
- COc1cc2nc(N3CCN(C(=O)c4ccco4)CC3)nc(N)c2cc1OC [Prazosin hydrochloride] — lower, 73.4 ± 17%
- NC(N)=Nc1ccc(Cl)cc1 [4-Chlorophenylguanidine hydrochloride] — higher, 125 ± 3.5%
- NC(=O)N/N=C/c1ccc(Oc2ccc(F)cc2)cc1 — higher, 145 ± 19%
- Cc1scc2c1N(C(=O)CN1CCN(C)CC1)c1ccccc1NC2=O [Telenzepine dihydrochloride] — higher, 133 ± 26%
- Cc1c(OCC(F)(F)F)ccnc1C[S+]([O-])c1nc2ccccc2[nH]1 (centres undefined) [Lansoprazole] — higher, 124 ± 9.3%
- Cc1ccc(C(=O)Nc2ccc(S(=O)(=O)O)c3cc(S(=O)(=O)O)cc(S(=O)(=O)O)c23)cc1NC(=O)c1cccc(NC(=O)Nc2cccc(C(=O)Nc3cc(C(=O)Nc4ccc(S(=O)(=O)O)c5cc(S(=O)(=O)O)cc(S(=O)(=O)O)c45)ccc3C)c2)c1 [Suramin hexasodium salt] — within error, 90 ± 22%
- CCOC(=O)N1CCC(=C2c3ccc(Cl)cc3CCc3cccnc32)CC1 [Loratidine] — higher, 112 ± 4.8%
- N[C@@H](CSS(=O)(=O)O)C(=O)O [S-Sulfo-L-cysteine sodium salt] — within error, 101 ± 6.6%
- O=C(O)CCC/C=C\CC1C(O)CC(O)C1/C=C/C(O)COc1cccc(Cl)c1 (racemic) [(±)-Cloprostenol sodium salt] — higher, 121 ± 15%
- C[C@]12CC[C@@H]3c4ccc(O)cc4C[C@@H](CCCCCCCCC[S+]([O-])CCCC(F)(F)C(F)(F)F)[C@H]3[C@@H]1CC[C@@H]2O (some centres undefined) — lower, 43.7 ± 11%
- O=C1c2ccccc2C(Cc2ccnc(F)c2)(Cc2ccnc(F)c2)c2ccccc21 — within error, 102 ± 14%
- O=C(O)c1c(Sc2ccccc2)c2cc(Cl)ccc2n1Cc1ccc(Cl)cc1 — lower, 88.5 ± 6.7%
- Cc1nc2sccn2c(=O)c1CCN1CCC(=C(c2ccccc2)c2ccc(F)cc2)CC1 — within error, 106 ± 24%
- O=C(O)CCCc1ccccc1 [sodium 4-Phenylbutyrate] — lower, 64.6 ± 3.4%
- CCOC(=O)[C@@H](C)Oc1cccc2c(=O)n(CC(=O)Nc3ccc4c(c3)OCCO4)ccc12 — higher, 118 ± 12%
- CC(C)[C@H](CO)Nc1nc(Nc2ccc(C(=O)O)c(Cl)c2)c2ncn(C(C)C)c2n1 [Purvalanol B] — higher, 141 ± 2.9%
- CC1(C)Oc2ccc(C#N)cc2[C@@H](N2CCCC2=O)[C@@H]1O [Levcromakalim] — higher, 158 ± 31%
- Nc1nnc(Sc2ncc([N+](=O)[O-])s2)s1 — within error, 116 ± 26%
- COc1cccc2c1C(=O)c1c(O)c3c(c(O)c1C2=O)C[C@@](O)(C(=O)CO)C[C@@H]3O[C@H]1C[C@H](N)[C@H](O)[C@H](C)O1 [Doxorubicin hydrochloride] — lower, 18.4 ± 7.7%
- COc1cccc(CCc2ccccc2OCC[C@@H]2C[C@@H](O)CN2C)c1 — lower, 53.4 ± 25%
- C[C@@]1(O)[C@H](O)[C@@H](CO)O[C@H]1n1cnc2c(NC3CCCC3)nc(Cl)nc21 — within error, 85.3 ± 39%
- N=C(CC(O)COc1ccccc1-c1ccccc1)N1CCCCC1 (centres undefined) — within error, 95.8 ± 34%
- CCCc1c(OCC(O)COc2ccc3c(=O)cc(C(=O)O)oc3c2CCC)ccc(C(C)=O)c1O (centres undefined) — within error, 96.9 ± 7.1%
- C[C@@H]1CN(CCCn2c3ccccc3c3ccccc32)C[C@H](C)N1 [Rimcazole dihydrochloride] — lower, 31.8 ± 4.5%
- CC(C)c1onc(-c2c(Cl)cccc2Cl)c1COc1ccc(/C=C/c2cccc(C(=O)O)c2)c(Cl)c1 — within error, 95.6 ± 18%
- O=C(NCCCCCCNC(=O)ON=C1CCCCC1)ON=C1CCCCC1 — lower, 28.7 ± 2.9%
- Cc1cccc(CCN2CCC(C(=O)c3ccc(NS(C)(=O)=O)cc3)CC2)n1 [E-4031 dihydrochloride] — higher, 150 ± 13%
- COCCCC/C(=N\OCCN)c1ccc(C(F)(F)F)cc1 [Fluvoxamine maleate] — lower, 49.7 ± 11%
- NC1CCN(c2cccc(Cl)n2)CC1 — higher, 141 ± 23%
- CC(C)(CO)Cc1cc(C(C)(C)C)c(O)c(C(C)(C)C)c1 — higher, 192 ± 11%
- CN/C(=N\c1ccc(C2=NNC(=O)CC2C)cc1)NC#N (centres undefined) [Siguazodan] — higher, 130 ± 23%
- COC1(C2=NCCN2)COc2ccccc2O1 (centres undefined) — higher, 136 ± 3.9%
- CC(C)NCC(O)COc1cccc2ccccc12 (centres undefined) [Propranolol hydrochloride] — within error, 99.4 ± 14%
- O=C(O)c1cc(=O)c2ccccc2[nH]1 [Kynurenic acid] — higher, 123 ± 18%
